Bioassay records as filed in PubChem.
FH mod: Identification of activators of human fumarate hydratase by quantitative high-throughput screening. 54,000 tested, 0.22% active. Fumarate hydratase, mitochondrial (Homo sapiens), P07954. FH coupled MDH/diaphorase resazurin fluorescence, 15 min. Potency, µM (titrated, usually from 79.9 µM), most hits filed as inhibitors; further: the screen sought activators but most active calls are inhibition curves; nearly all actives have a fitted effect of over 45% in size
HTT prom inh: Primary qHTS for Identification of Small Molecule Inhibitors of Huntingtin Promoter Activity. Potency, µM (series often up to 57.5 µM), most hits filed as inhibitors. 48,000 tested, 0.93% active. HEK293 HTT promoter firefly luciferase reporter, 24 h; further: nearly all actives have a fitted effect of over 50% in size
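Firefly luciferase signal from promoter-reporter HEK293 cells was scaled between vehicle (0%) and zero RLU (-100%). Compounds were tested at final concentrations of up to 57.5 uM over 24 h at 37 degrees C. PTC124 at 50 uM final served as control inhibitor.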
HTT-AS act: Primary qHTS for Identification of Small Molecule Activators of Huntingtin-Antisense Promoter Activity; 48,000 tested, 0.24% active; AID 1508624, 2021; Potency, µM (series often up to 57.5 µM), most hits filed as activators; HEK293 HTT-AS promoter firefly luciferase reporter, 24 h; response scale: percent change from vehicle, -100% = no light; further: nearly all actives have a fitted effect of over 55% in size
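Luminescence was read after Dual-Glo reagent and a 10 min room-temperature incubation. Values were normalized to vehicle (0% activity) and zero RLU (-100% activity). Reporter HEK293 cells had been exposed to compounds (up to 57.5 uM final) for 24 h.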
GALC G270D act: A Novel Cell-Based Assay to Identify Small Molecules for B -Galactocerebrosidase | 45,000 tested, 0.1% active | P54803 | Potency, µM (titrated, usually from 57.5 µM), hits mostly activators | 145M-Twi-hGALC-G270D cells (Twitcher mouse brain line with human GALC G270D), HMU-beta-Gal fluorescence, 48 h; further: nearly all actives have a fitted effect of over 65% in size
Target sequence (P54803 whole entry G286D): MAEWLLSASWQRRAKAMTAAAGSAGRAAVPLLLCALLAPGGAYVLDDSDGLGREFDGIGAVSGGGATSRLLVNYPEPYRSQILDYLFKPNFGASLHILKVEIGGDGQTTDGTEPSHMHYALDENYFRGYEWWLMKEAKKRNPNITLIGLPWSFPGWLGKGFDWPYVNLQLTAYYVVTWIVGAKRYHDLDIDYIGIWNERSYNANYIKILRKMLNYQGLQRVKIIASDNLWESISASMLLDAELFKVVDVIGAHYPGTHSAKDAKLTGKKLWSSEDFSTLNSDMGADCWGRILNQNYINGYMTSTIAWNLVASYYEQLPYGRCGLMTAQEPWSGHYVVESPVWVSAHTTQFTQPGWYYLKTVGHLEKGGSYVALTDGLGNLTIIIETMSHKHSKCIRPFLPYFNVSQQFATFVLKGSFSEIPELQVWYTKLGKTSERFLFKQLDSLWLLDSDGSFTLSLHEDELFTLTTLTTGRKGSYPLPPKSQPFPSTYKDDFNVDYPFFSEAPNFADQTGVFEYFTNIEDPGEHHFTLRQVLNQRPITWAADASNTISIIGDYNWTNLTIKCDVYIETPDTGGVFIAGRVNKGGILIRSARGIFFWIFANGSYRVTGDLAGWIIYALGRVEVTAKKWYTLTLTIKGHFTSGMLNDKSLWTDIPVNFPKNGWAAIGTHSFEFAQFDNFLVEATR
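Live 145M-Twi cells (Twitcher mouse brain-derived, GALC-null) stably expressing human GALC-G270D, with a wild-type GALC line, were compound-treated. Residual GALC activity was then read as fluorescence from 0.1 mM final HMU-β-gal at pH 5.2; higher signal means activation.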
A number is an active result; n = inactive; u = inconclusive; x = no result shown; ! = not confirmed by another sample. Only some compounds are listed: those with a hit (about 1.3% of all), similar ones and a draw of the others. The call rests on the fitted dose curve; in most records, active means well fitted curve in the direction sought with a large enough effect; inconclusive means small, poorly fitted or top-dose-only effect, or another doubt; inactive means no such curve, though single readings can be large; an effect the other way counts as inactive or inconclusive.

SMILES	FH mod	HTT prom inh	HTT-AS act	GALC G270D act
CC(=O)Nc1cc(-c2nc3ccccc3s2)ccc1C	n	n	6.3µM	n
O=C(O)C1=CC(=C(c2ccc(O)c(C(=O)O)c2)c2ccc(O)c(C(=O)O)c2)C=CC1=O	15.8µM	x	x	x
O=C(Nc1cccc(Cl)c1)C1CCCN(c2nn3cc(-c4ccc(F)cc4)nc3s2)C1 (configuration not stated)	n	3.98µM	n	n
CCC(=O)Nc1ccccc1-c1nc2ccccc2n(C(CC)C(=O)Nc2cccc(Cl)c2)c1=O (configuration not stated)	n	u	n	n
O=C(O)c1ccc(-c2c[nH]c3ncc(-c4ccccc4)cc23)cc1C1CCCC1	31.6µM!	n	n	x
Cc1ccccc1CN1C(=O)C(O)(CC(=O)c2cccc(Br)c2)c2ccccc21 (configuration not stated)	32µM	u	n	n
CCc1ccc2nc(N3CCN(C(=O)C4CC4)CC3)sc2c1	n	n	u	n
CC(C)[N+]1(C)[C@@H]2CC[C@H]1CC(OC(=O)C(CO)c1ccccc1)C2 (some centres not stated)	n	n	n	x
CCC(Cc1ccccc1)NC(=O)c1ccc2nc(N3CCC(C)CC3)sc2c1 (configuration not stated)	n	1.3µM	n	n
Cc1cccc(C)c1Nc1c(-c2ccccc2Cl)nc2cnccn12	n	u	n	22µM
CC(=O)Oc1c(C)c(C)c2c(c1C)CC[C@@](C)(CCC[C@H](C)CCC[C@H](C)CCCC(C)C)O2	n	n	n	n
O=C(NCc1cccc(Cl)c1)C1CCN(c2nn3cc(-c4ccc(F)cc4)nc3s2)CC1	n	n	n	n
O=c1oc2ccccc2n1CCCOc1ccccc1Cl	n	n	7.94µM	n
CCOC(=O)c1ccc(N2C(=O)c3[nH]nc(-c4ccccc4)c3C2c2cccs2)cc1 (configuration not stated)	n	16µM	n	n
Cc1ccc(OCC(=O)N(Cc2sccc2C)C2CCS(=O)(=O)C2)cc1 (configuration not stated)	n	n	n	n
COc1ccc(CNC(=O)CCCc2cn(C)c3ccccc23)c(OC)c1	n	u	n	n
Cc1ccc(C2=CC(c3ccc(Cl)cc3)n3nc(-c4ccc(C)cc4)nc3N2)cc1 (configuration not stated)	n	u	n	n
Cc1cccc(N2CCN(C(=O)C3CCCN(S(=O)(=O)c4ccc5c(c4)oc(=O)n5C)C3)CC2)c1C (configuration not stated)	n	5.01µM	n	n
O=C1N=C(O)S/C1=C\c1ccc2nccnc2c1	n	x	x	x
COc1cc(NC(=O)c2ccc(-c3nc(COc4ccccc4)c(C)o3)cc2)cc(OC)c1	u	14.1µM	n	n
CCOC(=O)c1c(SCC(=O)Nc2nc3ccccc3s2)nc(=O)[nH]c1C	n	n	n	n
CCCN(CCC)CC(O)Cn1cc(/C=C/C(=O)c2ccc(OCC)cc2)c2ccccc21 (configuration not stated)	n	u	n	35.5µM
COc1ccc(CCNC(=O)c2cc3c(-c4ccc(OC)c(OC)c4)nn(C)c3s2)cc1OC	31.6µM	n	n	n
CCCCOC(=O)c1ccc(NC(=O)c2cc(=O)c3ccccc3o2)cc1	n	n	n	n
CSc1ccc(CCNc2ncnc3onc(-c4ccc(Cl)cc4)c23)cc1	n	18µM	n	n
SMILES	FH mod	HTT prom inh	HTT-AS act	GALC G270D act
CCCc1nnc(NC(=O)c2cc(=O)c3ccccc3o2)s1	n	n	3.98µM	n
O=C(Nc1nc2c(Cl)cccc2s1)c1ccc(S(=O)(=O)N2CCc3ccccc32)cc1	n	u	n	n
CC(C)COc1ccc(C(=O)NCC2OCCc3ccccc32)cc1 (configuration not stated)	n	n	n	n
O=C(C1CC1)N1CCc2cc(Br)cc(S(=O)(=O)Nc3ccc(C(F)(F)F)cc3)c21	n	u	n	n
Cc1ccccc1-c1nn2c(=O)cc(CN3CCN(C(=O)c4ccc(C(C)(C)C)cc4)CC3)nc2s1	n	u	n	n
COc1ccc(CN2CCc3c(c(=O)n4ncc(C(=O)N5CCN(c6ccccc6OC)CC5)c4n3C)C2)cc1	n	1.8µM	n	n
CC(C)(C)C1CCc2nc(NC(=O)COc3ccccc3[N+](=O)[O-])sc2C1 (configuration not stated)	n	4.47µM	n	n
O=C(Nc1c(C(=O)c2ccc(F)cc2)oc2ccccc12)c1cc(-c2ccccc2)on1	n	n	u	n
Cc1ccc(CNC(=O)Nc2cc(C(=O)NCc3ccc(C(C)C)cc3)ccc2N2CCCC2)cc1	n	u	n	n
O=C(Nc1cccc(C(=O)Nc2ccc(S(=O)(=O)O)c3cc(S(=O)(=O)O)cc(S(=O)(=O)O)c23)c1)Nc1cccc(C(=O)Nc2ccc(S(=O)(=O)O)c3cc(S(=O)(=O)O)cc(S(=O)(=O)O)c23)c1	28.2µM	x	x	x
CC(C)c1ccc(C2Sc3ccccc3NC3=C2C(=O)c2ccccc23)cc1 (configuration not stated)	u	13µM	n	n
OCCN1CCN(c2ncnc3c2cnn3-c2cccc(Cl)c2)CC1	n	n	u	n
CCc1ccc(NC(=O)CSC2=Nc3ccccc3C3=NC(CCC(=O)NCc4ccccc4OC)C(=O)N23)cc1 (configuration not stated)	n	n	n	n
CCOc1ccc(Cn2c(=O)oc3ccccc32)cc1	n	n	n	n
CC1CCN(c2nnc(-n3cccc3CNc3cccc(F)c3)s2)CC1	n	5.62µM	n	n
C[C@H](CCC(=O)O)[C@H]1CCC2C3C[C@H](O)[C@@H]4C[C@H](O)CC[C@]4(C)C3CC[C@@]21C (some centres not stated)	n	n	n	x
CCCCOc1ccc(C(=O)N2CCN(CCc3ccccn3)CC2)cc1	n	n	n	8.9µM
COc1cc(-c2nc3ncccn3c2Nc2ccc(C)cc2C)ccc1O	u	n	n	n
O=C1NC(=O)/C(=C\c2ccc3nccc(-c4ccncc4)c3c2)S1	25.1µM	x	x	x
Cc1nc2cc(-c3cccc(F)c3)nn2c(C)c1CCC(=O)NC1CCCCC1	n	1.3µM	n	n
CCOc1ccc(CCNC(=O)c2ccc3nc(N4CCC(C)CC4)sc3c2)cc1OCC	n	u	n	n
O=C(C1CC1)N1CCc2cc(Br)cc(S(=O)(=O)Nc3ccc(F)c(F)c3)c21	28µM	u	n	n
CC(=O)Nc1ccc(NCc2nnc3n2CCCCC3)cc1	n	n	n	n
Cc1ccc(NC(=O)c2cccc(N3CCCS3(=O)=O)c2)cc1	n	n	u	n
CCOc1ccc(C(=O)Nc2ccc(S(=O)(=O)N(Cc3ccccc3)c3ccccc3)cc2)cc1	n	1.8µM	n	n
Cc1cccc(C(=O)Nc2ccccc2-c2nc(-c3ccccc3)no2)c1	n	n	n	n
CCCCOC(=O)c1cccc(NC(=O)c2cc3ccccc3o2)c1	n	10µM	n	n
COc1ccc(C2C=C(c3ccc(Cl)cc3)Nc3nc(-c4ccc(Cl)cc4)nn32)cc1 (configuration not stated)	n	25.1µM	n	n
